PubChem BioAssay (EPA / NIEHS)
A structure can be active in one record and inactive in another. The source made the active and inactive calls. The calls were made as follows: active = hit-call score of the fitted dose curve at least 0.9, where 1 is the maximum; inactive = score below 0.9.

Test: ATG_MRE_CIS: Attagene CIS-FACTORIAL HepG2 Assay for human Metal Responsive Element (MRE) (AID 2282954)
Details: HepG2 MRE cis-reporter transcription, Attagene multiplex; actives raise or lower the signal
Method: ATG_CIS is a cell-based, multiplexed-readout assay that uses HepG2, a human liver cell line, with measurements taken at 24 hours after chemical dosing in a 24-well plate.ATG_MRE_CIS is one of 52 assay component(s) measured or calculated from the ATG_CIS assay. It is designed to make measurements of mRNA induction, a form of inducible reporter, as detected with fluorescence intensity signals by Reverse transcription polymerase chain reaction (RT-PCR) and Capillary electrophoresis technology.Data from the assay component ATG_MRE_CIS was analyzed into 1 assay endpoint. This assay endpoint, ATG_MRE_CIS, was analyzed with bidirectional fitting relative to DMSO as the negative control and baseline of activity. Using a type of inducible reporter, measures of mRNA for gain or loss-of-signal activity can be used to understand the reporter gene at the transcription factor-level as they relate to the gene MTF1. Furthermore, this assay endpoint can be referred to as a primary readout, because this assay has produced multiple assay endpoints where this one serves a reporter gene function. To generalize the intended target to other relatable targets, this assay endpoint is annotated to the dna binding intended target family, where the subfamily is zinc finger.
Human liver HepG2 cells are transiently transfected with multiple reporter transcription units (MRTUs) in 6-well plates using FuGene 6 reagent (Roche; 3 ml FuGene/1 mg DNA). The MRTU constructs are regulated by a cis-regulating element (promoter). […] A major difference between the CIS and TRANS system is that in CIS activities of endogenous TFs are measured, whereas the TRANS assay evaluates changes in activities of exogenous, chimeric NR-Gal4 proteins. […] At the end of 24 hour incubation, total RNA was isolated using TriZol reagent (Invitrogen). The isolated RNA is then reverse-transcribed using oligo(dT) primer and Mo-MLV reverse transcriptase (Invitrogen) with DNAse I (Ambion) treatment for 30 min. The one-tenth of the produced cDNA was amplified by PCR using Taq DNA polymerase (Invitrogen) and two reporter sequence-specific primers. The PCR products were fluorescently labeled by primer extension with 6-arboxyfluorescein (6-FAM) 5'-labeled reporter sequence-specific primer (2 min at 95 C, 20 s at 68 C and 10 min at 72 C) and these products were digested with 5U of HpaI (New England Biolabs) for 2h at 37 C. The fragments were purified using Qiaquick PCR columns (Qiagen), analyzed on an ABI 3130xL genetic analyzer (Applied Biosystems) with peak positions identified by using a set of X-rhodamine (ROX)-labeled MapMarker1000 molecular weight standards (BioVentures). The raw capillary electrophoresis data was processed using Attagraph software (Attagene).
For `CCCCOCC(C)OCC(C)O` (stereo not given), the outcome was “inactive”.
For `CCn1cc(C(=O)O)c(=O)c2ccc(C)nc21`, the outcome was “inactive”.
In the case of `CC(C)Cc1ccccc1`, the outcome is reported as “inactive”.
For `N=C1N=C(N)c2ccccc21`, the AC50 was 74.5 µM (active).
With `CC(=O)N(C)C` the outcome was “inactive”.
In the case of `ClCCOCCOCCCl`, the outcome is reported as “inactive”.
For `C/C=C(\C)C(=O)OC/C=C(\C)CCC=C(C)C`, the outcome was “inactive”.
With `CC(CO)c1ccccc1` (stereo not given) the outcome was “inactive”.
For `O=C1OC2(c3ccc(O)cc3Oc3cc(O)ccc32)c2ccccc21`, the outcome was “inactive”.
With `C[C@H](CCC(=O)O)[C@H]1CC[C@H]2[C@@H]3CC[C@@H]4C[C@H](O)CC[C@]4(C)[C@H]3CC[C@]12C` the AC50 was 26.4 µM (active).
With `CC1=CCC(C(C)C)=CC1` the outcome was “inactive”.
In the case of `CC(=O)OC(C)(C)C`, the outcome is reported as “inactive”.
For `CNC(=C[N+](=O)[O-])NCCSCc1ccc(CN(C)C)o1`, the outcome was “inactive”.
In the case of `CCCOC(=O)CC`, the outcome is reported as “inactive”.
In the case of `N#CCCCC(C#N)CCC#N` (stereo not given), the outcome is reported as “inactive”.
With `CC(C)N1C(=O)c2ccccc2C1=O` the outcome was “inactive”.
In the case of `O=S(=O)(O)c1cc(S(=O)(=O)O)c2c(N=Nc3ccccc3)c(O)ccc2c1`, the outcome is reported as “inactive”.
In the case of `CC(C)(O)C(=O)c1ccc(OCCO)cc1`, the outcome is reported as “inactive”.
With `CC(=O)c1ccc(O)cc1` the outcome was “inactive”.
With `CCCC(O)C(CC)CO` (stereo not given) the outcome was “inactive”.
In the case of `c1ccc(OCCOc2ccccc2)cc1`, the outcome is reported as “inactive”.
For `CCC(C)(C)c1cc(O)c(C(C)(C)CC)cc1O`, the AC50 was 16.2 µM (active).
With `CC(C)=CCCC(C)=CC(=O)O` the outcome was “inactive”.
For `CCCO`, the outcome was “inactive”.
For `OCCCO`, the outcome was “inactive”.
In the case of `O=C(O)c1ccccc1O`, the outcome is reported as “inactive”.
In the case of `C=C(C)C(=O)OCCN(C)C`, the outcome is reported as “inactive”.
With `CCCCCCCCCCCCCCCCCC(=O)OCCCCCCCCCCCCCC(C)C` the outcome was “inactive”.
For `CC(=O)Nc1cc(S(=O)(=O)O)cc2cc(S(=O)(=O)O)c(N=Nc3ccccc3)c(O)c12`, the outcome was “inactive”.
With `O=S1(=O)CC=CC1` the outcome was “inactive”.
With `O=C(c1ccc(OCCN2CCCCC2)cc1)c1c(-c2ccc(O)cc2)sc2cc(O)ccc12` the AC50 was 15.8 µM (active) [middle of 4 runs] and the outcome was “inactive”.
For `NC(=O)NC(N)=O`, the outcome was “inactive”.
With `CCCCCCCCCCCCOC(C)=O` the outcome was “inactive”.
In the case of `O=C1CCCCCCCCCCCC(=O)OCCO1`, the outcome is reported as “inactive”.
In the case of `CC1(C)[C@H](C=C(Cl)Cl)[C@H]1C(=O)OCc1cccc(Oc2ccccc2)c1`, the outcome is reported as “inactive”.
For `C=CCOCC(O)CO` (stereo not given), the outcome was “inactive”.
In the case of `CC12CCC(C1)C(C)(C)C2O` (stereo not given), the outcome is reported as “inactive”.
For `C=CCCCCCCCCC(=O)OCC`, the outcome was “inactive”.
For `COc1ccccc1NC(=O)CC(C)=O`, the outcome was “inactive”.
